Assay outcomes: PubChem BioAssay, National Center for Advancing Translational Sciences (NCATS)
rTrxR1 inhibitor = inhibitors of rat thioredoxin reductase 1; recombinant rTrxR1, NADPH fluorescence consumption, selenite substrate; Potency, µM (top dose mostly 114 µM), without a hit: at the top dose activity change, negative = inhibition, actives largely listed as inhibitors; 390,000 compounds, 1% hits; note: potency is the fitted concentration of half-maximal effect; nearly all actives have a fitted effect of over 65% in size
Target sequence (O89049 whole entry, looked up): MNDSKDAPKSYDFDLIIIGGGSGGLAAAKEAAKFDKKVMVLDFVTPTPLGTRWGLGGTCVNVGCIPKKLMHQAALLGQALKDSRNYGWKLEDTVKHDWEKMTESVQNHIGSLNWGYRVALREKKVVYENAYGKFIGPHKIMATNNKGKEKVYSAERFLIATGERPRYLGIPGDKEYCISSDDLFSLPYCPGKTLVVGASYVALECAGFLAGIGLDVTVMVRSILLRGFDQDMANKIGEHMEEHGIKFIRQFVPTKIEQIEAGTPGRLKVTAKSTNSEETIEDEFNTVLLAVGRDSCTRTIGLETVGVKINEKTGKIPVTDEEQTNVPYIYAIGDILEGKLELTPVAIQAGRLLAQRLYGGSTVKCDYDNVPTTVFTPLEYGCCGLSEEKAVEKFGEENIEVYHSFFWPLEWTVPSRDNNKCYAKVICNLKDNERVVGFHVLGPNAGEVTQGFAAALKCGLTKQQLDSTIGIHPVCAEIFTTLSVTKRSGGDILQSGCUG
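Rat TrxR1 (90 nM in the dispensed reagent) was pre-reduced with 400 uM NADPH for 5 min at room temperature, then incubated with compound for 15 min. After 400 uM selenite was added, NADPH fluorescence (Ex 340/Em 450 nm) was followed for 8 min.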
GALK inhibitor = inhibitors of human galactokinase. P51570. Purified GALK, Kinase-Glo residual ATP luminescence. Potency, µM (series often up to 57.5 µM), for the others: at the top dose activity change, negative = inhibition, usual class: inhibitors. 270,000 compounds, 0.007% hits. AID 1868; note: potency is the fitted concentration of half-maximal effect
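GALK at 5 nM final was combined with compound, 35 uM ATP and 100 uM galactose in HEPES pH8.0 with MgCl2 and DTT. The reaction ran one hour at room temperature before luminescent ATP detection.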
Coupling enz = counter-screen for Giardia aldolase inhibitors: coupling enzyme system | activity change, negative = inhibition, % at 58.2 µM, hits read low | coupling enzyme system counterscreen, AmpLite Red fluorescence | 290,000 compounds, 0.67% hits; in the data active = activity change below about -30%
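Compounds tested against the coupling enzymes alone at 57.5 uM final; readout was AmpLite Red fluorescence (525/598 nm) after 20 min at RT.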
PI4K2A block = PI4K2A (human) kinase inhibition. Q9BTU6. purified PI4K2A, ADP-Glo luminescence, 1 h; stronger effect = lower value. activity change, negative = inhibition, % at 76.9 µM. 420,000 compounds, 0.13% hits. AID 1346378; in the data active = activity change below about -50%; inconclusive = mostly about -30% to -49%;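 note: -100% = wells without enzyme as full effect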
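Compounds are screened against recombinant PI4K2A using PI as substrate and ATP, the latter dispensed at 300 microM. Reactions run one hour at ambient temperature before ADP-Glo detection; full inhibition defined by wells lacking enzyme.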
Giardia killer = Giardia lamblia killing | Giardia lamblia trophozoite viability | activity change, % at 7.66 µM, hits read low | 340,000 compounds, 0.15% hits | AID 540267; in the data active = activity change below about -80%; inconclusive = between about -30% and that limit;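 note: parasites exposed to compound for two days anaerobically before the ATP read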
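Compounds were tested on trophozoites seeded at 100 cells/well and held 48 hrs at 37 deg C anaerobically. An ATP-based luminescent kit measured the remaining live cells.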
TrxR1 substrate = rat thioredoxin reductase 1 substrate activity | purified TrxR1 substrate turnover, NADPH consumption readout | Potency, µM (highest dose often 114 µM), without a hit: at the highest dose activity change, negative = substrate turnover | 390,000 compounds, 0.01% hits | AID 588456; note: potency is the fitted concentration of half-maximal effect; nearly all actives have a fitted effect of over 50% in size
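Rat TrxR1, dispensed at 90 nM, was prereduced with 400 uM NADPH (final) for 5 min at ~22 deg C, then incubated with compound 15 min before 400 uM selenite. A first-read NADPH fluorescence drop versus no-compound background flagged substrates.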
Numbers without * were called inactive; [ ] = another dose, or the depositor's remark. Shown are actives, neighbours in structure and some others; about 1.5% of the full set was active somewhere. Unless noted, calls come from the whole dose curve; as a rule, active = well fitted curve in the direction sought with a large enough effect; inconclusive = small, poorly fitted or top-dose-only effect, or another doubt; inactive = no such curve, though single readings can be large; an effect the other way counts as inactive or inconclusive. Unless noted, % is set by controls: 0 for no effect and ±100 for the full control effect.

Results for O=C(Nc1nc2c(F)cc(F)cc2s1)c1ccc([N+](=O)[O-])o1 ?
rTrxR1 inhibitor: 1.3%[57.1 µM]; Coupling enz: -2.9; PI4K2A block: -3.0; Giardia killer: -86.2*; TrxR1 substrate: -11.2%

Results for Cc1ccccc1Cn1c(SCc2ccc(C(=O)NC(C)c3ccccc3)cc2)nc2ccncc21 (centres undefined) ?
rTrxR1 inhibitor: 16.2%; PI4K2A block: -0.7; TrxR1 substrate: 3.5%

Results for O=C(CCl)Nc1ccc(-c2ccccc2)cc1 ?
rTrxR1 inhibitor: 11.2µM*; GALK inhibitor: 1.9%; Coupling enz: 0.7; PI4K2A block: 16.1; Giardia killer: -12.6; TrxR1 substrate: -0.2%

How did CCN1CCC2(CC1)N=C(c1ccc(F)cc1)C(=S)N2C(=O)c1ccc(C(C)(C)C)cc1 do in these assays?
rTrxR1 inhibitor: -22.8%[57.1 µM]; GALK inhibitor: 3.6%; Coupling enz: -2.3; PI4K2A block: -10.1; Giardia killer: 8.7; TrxR1 substrate: 3.6%[57.1 µM]

How did C=CCS(=O)(=O)c1cccc2cccnc12 do in these assays?
rTrxR1 inhibitor: 8.1%[57.1 µM]; GALK inhibitor: -0.2%; Coupling enz: -34.1*; PI4K2A block: 0.5; Giardia killer: 17.0; TrxR1 substrate: -8.6%[57.1 µM]

Results for CC(C)C(=O)N1CCN(c2ccc(NC(=O)c3ccc([N+](=O)[O-])o3)cc2)CC1 ?
rTrxR1 inhibitor: 7.0%[57.1 µM]; GALK inhibitor: 5.4%; Coupling enz: -5.9; PI4K2A block: -1.2; Giardia killer: inconclusive; TrxR1 substrate: -7.0%

What do the screens show for `CN(C)c1ccc(N=Cc2ccco2)cc1`?
rTrxR1 inhibitor: -14.0%[57.1 µM]; GALK inhibitor: 5.5%; Coupling enz: -42.1*; PI4K2A block: -22.9; Giardia killer: 10.8; TrxR1 substrate: 1.4%[57.1 µM]

How did Cc1ccc(S(=O)(=O)CC(=O)Nc2ncc([N+](=O)[O-])s2)cc1 do in these assays?
rTrxR1 inhibitor: -20.9%; GALK inhibitor: 5.2%; Coupling enz: 5.7; PI4K2A block: -0.5; Giardia killer: -83.9*; TrxR1 substrate: -6.9%

What do the screens show for `Nc1ccc2c(c1)C/C(=C/c1ccco1)C2=O`?
rTrxR1 inhibitor: 56.2µM*; GALK inhibitor: 4.5%; Coupling enz: -6.3; PI4K2A block: -23.9; Giardia killer: -13.5; TrxR1 substrate: -4.9%

What do the screens show for `CC(=O)OCCBr`?
Coupling enz: -1.7

What do the screens show for `C=CCn1c(SCC(=O)N2CCOCC2)nc2scc(-c3ccco3)c2c1=O`?
rTrxR1 inhibitor: 44.7µM*; GALK inhibitor: 6.1%; Coupling enz: -8.4; PI4K2A block: -27.3; Giardia killer: 36.0; TrxR1 substrate: -10.8%

Results for CCOc1ccc(-c2nnc(SCC(=O)Nc3cc(C)ccc3OC)o2)cc1 ?
rTrxR1 inhibitor: 28.2µM*; PI4K2A block: 3.6; TrxR1 substrate: -1.1%

What do the screens show for `CC(C)(C)c1ccc(-c2nnc(SCC(=O)Nc3ccc(S(=O)(=O)Nc4nccs4)cc3)n2Cc2ccco2)cc1`?
PI4K2A block: -56.3*

What do the screens show for `c1ccc2[nH]c(-c3cscn3)nc2c1`?
rTrxR1 inhibitor: 10.5%; GALK inhibitor: -0.1%; Coupling enz: 1.3; PI4K2A block: 0.2; Giardia killer: -20.0; TrxR1 substrate: -3.8%

What do the screens show for `N#C/C(=C\c1ccc(-c2cc(Cl)ccc2Cl)o1)C(=O)Nc1cccc2ncccc12`?
rTrxR1 inhibitor: inconclusive; PI4K2A block: -52.8*; TrxR1 substrate: 20.5%[57.1 µM]

What do the screens show for `O=C(Nc1ccc2nc(-c3ccc(Br)o3)[nH]c2c1)c1cccs1`?
rTrxR1 inhibitor: 15.8µM*; GALK inhibitor: -2.1%; Coupling enz: -10.8; PI4K2A block: 4.8; Giardia killer: -20.9; TrxR1 substrate: -1.4%

What do the screens show for `CCCCn1nnnc1SCC(=O)Nc1sc2c(c1C#N)CCCC2`?
rTrxR1 inhibitor: -29.7%; GALK inhibitor: 0.1%; Coupling enz: 2.6; PI4K2A block: -3.6; Giardia killer: -2.2; TrxR1 substrate: -12.8%

What do the screens show for `Cc1ccc(NCCC(=O)c2cccc([N+](=O)[O-])c2)c(C)c1`?
rTrxR1 inhibitor: 3.16µM*; GALK inhibitor: 0.0%; Coupling enz: -0.9; PI4K2A block: 6.3; Giardia killer: -3.6; TrxR1 substrate: 2.2%[57.1 µM]
